Compound activity (PubChem BioAssay)
Shown are actives, neighbours in structure and some others; about 3.1% of the full set was active somewhere.
Rin1-Abl PPI inh = inhibitors of Rin1-Abl protein binding, primary screen, biochemical, TR-FRET. inhibition, % at 7.35 µM. hit rate 0.4% among 360,000. AID 588664, 2011; in the data active = inhibition above about 5%, passing the limit was not always enough
eLon inh = inhibitors of E. coli Lon protease, primary screen, biochemical, fluorescence polarization | purified E. coli Lon protease | inhibition, % at 7.94 µM | P0A9M0 | hit rate 0.42% among 360,000; in the data active = inhibition above about 13%, passing the limit was not always enough;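 note: 0% = enzyme with probe and DMSO and 100% = no enzyme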
PAFAH1B3 inh = PAFAH1B3 enzyme inhibitors, primary screen, biochemical, fluorescence polarization, human; AID 492972, 2010; inhibition, % at 3.39 µM; recombinant PAFAH1B3, FP-rhodamine probe; hit rate 0.28% among 340,000;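 active = inhibition above the screen-wide average of all tested compounds plus 3 SD, cut at about 25% in these data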;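 note: 0% = enzyme with DMSO only and 100% = wells lacking PAFAH1B3 protein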
Target sequence (Q15102 whole entry, looked up): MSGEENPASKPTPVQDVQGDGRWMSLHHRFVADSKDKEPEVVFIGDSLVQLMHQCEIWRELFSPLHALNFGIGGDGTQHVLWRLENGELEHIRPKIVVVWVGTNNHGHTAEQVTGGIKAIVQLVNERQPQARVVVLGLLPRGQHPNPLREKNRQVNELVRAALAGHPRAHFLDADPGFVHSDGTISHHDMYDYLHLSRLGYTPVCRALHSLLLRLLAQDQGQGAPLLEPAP
PAFAH1B2 inh = PAFAH1B2 enzyme inhibitors, primary screen, biochemical, fluorescence polarization, human | recombinant PAFAH1B2, FP-rhodamine activity probe | inhibition, % at 3.39 µM | hit rate 1.2% among 340,000 | AID 492953, 2010;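 active = inhibition above the mean of all tested compounds plus 3 SD, cut at about 24% in these data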;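 note: 0% = enzyme with DMSO and 100% = wells lacking PAFAH1B2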
Target sequence (P68402 whole entry, looked up): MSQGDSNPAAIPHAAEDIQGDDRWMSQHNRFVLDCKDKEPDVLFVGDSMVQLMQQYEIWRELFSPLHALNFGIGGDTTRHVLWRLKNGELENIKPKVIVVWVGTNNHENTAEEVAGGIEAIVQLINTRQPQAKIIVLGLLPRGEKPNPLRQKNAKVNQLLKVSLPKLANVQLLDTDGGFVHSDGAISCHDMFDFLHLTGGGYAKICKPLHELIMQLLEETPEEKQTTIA
PAFAH2 FP inh = PAFAH2 enzyme inhibitors, primary screen, biochemical, fluorescence polarization, human. Platelet-activating factor acetylhydrolase 2, cytoplasmic (Homo sapiens), Q99487. recombinant PAFAH2, FP-rhodamine activity probe. inhibition, % at 3.39 µM. hit rate 0.99% among 340,000. AID 492956, 2010;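 active = inhibition above the mean over all tested compounds plus 3 SD, cut at about 30% in these data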;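 note: inhibitors block probe labeling of enzyme so polarization drops; 0% = enzyme with DMSO and 100% = wells lacking PAFAH2 protein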
pPAFAH FP inh = pPAFAH enzyme inhibitors, primary screen, biochemical, fluorescence polarization, human; Platelet-activating factor acetylhydrolase (Homo sapiens), Q13093; recombinant pPAFAH, FP-rhodamine probe fluorescence polarization; inhibition, % at 3.39 µM; hit rate 1.5% among 330,000;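 active = inhibition above the mean inhibition across the screen plus 3 SD, cut at about 25% in these data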;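 note: inhibitors block binding of the rhodamine activity-based probe so polarization drops; 0% = enzyme with DMSO and 100% = wells lacking pPAFAH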
PAFAH2 confirm = PAFAH2 enzyme inhibitors, confirmation, biochemical, fluorescence polarization, human; hit rate 65% among 2,300; recombinant PAFAH2, FP-rhodamine activity probe; AID 493030, 2011; inhibition, % at 3.39 µM; shares compounds with PAFAH2 FP inh;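 active = mean inhibition over three repeats above a set limit taken from the earlier primary screen, cut at about 30% in these data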;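 note: inhibitor blocks binding of rhodamine activity probe so polarization falls; 0% = enzyme with DMSO and 100% = wells lacking PAFAH2 protein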
Numbers without * were called inactive; x = no result shown.

SMILES	Rin1-Abl PPI inh	eLon inh	PAFAH1B3 inh	PAFAH1B2 inh	PAFAH2 FP inh	pPAFAH FP inh	PAFAH2 confirm
O=C(NC(=S)NNC(=O)c1ccccc1O)c1ccccc1	1	3	11	5	31*	9	24
O=C(COC(=O)/C=C/c1ccco1)Nc1ccccc1	0	-4	8	3	85*	10	83*
CC(C)CC(=O)Nc1ccc(-c2nnn(CC(=O)NCc3ccco3)n2)cc1	-1	2	3	3	4	4	x
CCOCc1c(C(=O)OCC(=O)Nc2ccc(C)c(S(=O)(=O)N(C)C)c2)oc2ccccc12	-1	-6	4	6	58*	2	45*
CC1(C(=O)N2CCN(C(=O)c3ccco3)CC2)CC1(Br)Br (configuration not stated)	-5	-5	7	0	1	1	x
Cc1ccc(N2CCN(C(=O)c3ccccc3NC(=O)C3CC=CCC3C(=O)O)CC2)cc1 (configuration not stated)	-2	-7	7	2	66*	0	57*
O=C(COC(=O)c1ccccc1SCC(=O)N1CCCC1)Nc1ccc(OC(F)F)cc1	2	7	0	4	73*	23	76*
CN(C)C(CNC(=O)C1CCN(S(=O)(=O)c2cccc(Cl)c2Cl)CC1)c1ccccc1 (configuration not stated)	4	5	19	5	8	3	x
COc1ccc2oc(C(=O)OCC(=O)NC3(C#N)CCCC3)c(C)c2c1	0	-1	2	-3	53*	8	38*
COc1cc(/C=C/C(=O)OCC(=O)Nc2ccc(Cl)cn2)ccc1O	-1	-6	7	4	64*	5	66*
COc1cc(OC)c(C(=O)OCC(=O)NC2CCCCCCC2)cc1OC	0	4	10	3	75*	14	83*
COc1cccc(CC(=O)Nc2cc(S(=O)(=O)N3CCOCC3)ccc2OC)c1	3	-3	4	3	39*	x	29
COc1ccc(NC(=O)c2cc(Br)c(Br)s2)cn1	-4	-4	2	-2	-11	-4	x
CCOC(=O)c1nnn(-c2nonc2N)c1-c1ccc(F)cc1	-1	2	-7	1	5	1	x
CCOc1ccc(S(=O)(=O)Nc2cccc(C(=O)N(C)CC(=O)Nc3cccc(OC)c3)c2)cc1	2	-9	-3	-2	0	11	x
CCOc1ncccc1C(=O)OCC(=O)c1ccc(Br)s1	-3	-13	2	1	50*	12	35*
CC(=O)Oc1c(-c2ccc(Br)o2)oc2ccccc2c1=O	-2	-24	4	4	5	5	x
CCN(CC)c1ccc(S(=O)(=O)N2CCOCC2)cc1NC(=O)COC(=O)/C=C/c1ccco1	0	-3	-3	2	55*	x	42*
O=C(COC(=O)/C=C/c1cccs1)Nc1ccc(F)cc1	4	-5	6	2	82*	7	82*
CC(C)=CC(=O)OCC(=O)Nc1cccc([N+](=O)[O-])c1	-1	0	2	2	76*	-2	75*
O=C(COC(=O)/C=C/c1ccccc1[N+](=O)[O-])NC1CC1	-5	-3	-4	7	36*	20	23
COCCN1CCn2c(nc3cc(NC(=O)Cn4nc(C)c5ccccc5c4=O)ccc32)C1	0	2	8	6	3	1	x
O=C(COC(=O)/C=C/c1ccccc1)NCCC1=CCCCC1	0	1	0	4	46*	9	44*
O=C(COC(=O)C1C2CC3OC(=O)C1C3C2)Nc1ccc(F)cc1 (configuration not stated)	1	5	12	-6	78*	3	69*
CCOc1ccc(C(=O)OCC(=O)Nc2cc(C)on2)cc1OCC	-1	-1	-2	6	77*	5	63*
SMILES	Rin1-Abl PPI inh	eLon inh	PAFAH1B3 inh	PAFAH1B2 inh	PAFAH2 FP inh	pPAFAH FP inh	PAFAH2 confirm
O=C(O)CCC(=O)Nc1ccc(C(=O)OCC(=O)c2ccc(Cl)cc2)cc1	0	-1	7	4	42*	3	28
CN=c1sc(C(=O)Nc2ccccc2)c(C)n1C	-1	3	2	4	4	4	x
COc1ccc(C2CCc3cc4c(cc3C2=NO)OCO4)cc1OC (configuration not stated)	0	-3	x	x	x	x	x
N#CC1=C(SCC(=O)Nc2cccc3cccnc23)NC(=O)C(C#N)C12CCCCC2 (configuration not stated)	1	1	9	11	38*	9	27
Cc1cc2cc(CNC(=O)Cc3ccc([N+](=O)[O-])cc3)ccc2[nH]1	6	-2	16	6	-1	18	x
Cc1ccc(C)c(Sc2ccc(NC(=O)CCN3C(=O)NC4(CCCC4)C3=O)cc2)c1	0	-10	-3	4	49*	24	54*
Cc1sc2ncnc(SCC(=O)N3CCCC(C(F)(F)F)C3)c2c1C (configuration not stated)	-3	-9	7	12	-6	0	x
CCN(Cc1ccncc1)C(=O)c1ccccc1NS(=O)(=O)c1ccc(F)cc1	-1	4	6	5	-4	3	x
CCn1cc(C(=O)N2CCN(c3cccc(Cl)c3)CC2)c2cc(OC)c(OC)cc2c1=O	1	-4	5	4	-4	-1	x
O=C(COC(=O)/C=C/c1ccc(F)cc1)Nc1ccc(Cl)cn1	-5	0	7	-2	30*	2	22
N#CC1=C(N)Oc2c(ccc3cccnc23)C1c1cccnc1 (configuration not stated)	-4	-1	10	2	8	10	x
Cc1cc(C(=O)OCC(=O)Nc2cccc(S(=O)(=O)N(C)C)c2)c(C)o1	-1	-3	-4	1	45*	1	34*
COc1ncccc1C(=O)N1CCCC(C(=O)Nc2cccc(-c3ccc(F)cc3)c2)C1 (configuration not stated)	1	-15	x	x	x	x	x
CCc1ccc([C@H]2C(C(=O)O)=C[C@@H](C(C)(C)C)N2S(=O)(=O)c2ccc(C)cc2)cc1	-2	3	-5	18	-2	6	x
Cc1nn(-c2ccccc2)c(C)c1NC(=O)COC(=O)/C=C/c1ccccc1	1	6	3	1	39*	6	32*
CCc1cc(C(=O)Cc2ccc(F)cc2)c(O)cc1O	1	-4	-3	10	-6	-9	x
CCOC(=O)c1c(C)[nH]c(C)c1C(=O)COC(=O)/C=C/c1ccccc1[N+](=O)[O-]	4	-1	-2	2	5	1	x
C[C@H](CO)N1C[C@H](C)[C@@H](CN(C)C(=O)C2CC2)OCc2cnnn2CCCC1=O	-4	-2	x	x	x	x	x
COc1cc(OC)c(C(=O)OCC(=O)NC2CCCC2)cc1OC	-1	-2	2	5	52*	8	39*
CC1(CO)CCCC1NCCNC1CCCC1(C)CO (configuration not stated)	3	-5	x	x	x	x	x
